Measured values: the supplement of paper PMC11732987, “Enantioselective OTUD7B fragment discovery through chemoproteomics screening and high-throughput optimisation” (Communications Chemistry, 2025)

Columns and labels:
Test in all cases: log2 ratio of Biotin-Ahx-Ub-VS probe labelling (fragment/DMSO); higher = less target engagement (more negative = stronger competition), active = hit call of the paper (q ≤ 0.05, log2 ratio ≤ -1)
Conditions in all cases: compound concentration: 200 uM; treatment time: 3 h
OTUD6B = target: T1, OTUD6B (UniProt Q8N6M0)
T1 sequence (whole entry): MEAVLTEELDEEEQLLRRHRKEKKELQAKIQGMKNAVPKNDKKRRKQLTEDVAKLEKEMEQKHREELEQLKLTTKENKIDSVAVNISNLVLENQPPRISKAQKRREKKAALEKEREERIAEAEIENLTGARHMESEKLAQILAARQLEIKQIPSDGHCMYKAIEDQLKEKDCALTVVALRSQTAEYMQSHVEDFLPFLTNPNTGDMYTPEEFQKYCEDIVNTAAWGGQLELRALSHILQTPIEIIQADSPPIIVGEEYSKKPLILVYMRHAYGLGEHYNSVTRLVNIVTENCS
How it was run: (§1)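 Fragment (200 µM) or vehicle was incubated for 3 h with triplicate HEK293T lysate samples of 495 µg, which were then treated with Biotin-Ahx-Ub-VS at 0.5 µM final for 1 h. Labelled DUBs were enriched on NeutrAvidin, digested with LysC and trypsin, and analysed by diaPASEF LC-MS/MS. Values are average log2 fragment/vehicle ratios from an unpaired t-test on global-median-normalised Spectronaut label-free quantities, using proteins with ≥2 unique peptides.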

OTUD7B = target: T2, OTUD7B (UniProt Q6GQQ9)
T2 sequence (whole entry): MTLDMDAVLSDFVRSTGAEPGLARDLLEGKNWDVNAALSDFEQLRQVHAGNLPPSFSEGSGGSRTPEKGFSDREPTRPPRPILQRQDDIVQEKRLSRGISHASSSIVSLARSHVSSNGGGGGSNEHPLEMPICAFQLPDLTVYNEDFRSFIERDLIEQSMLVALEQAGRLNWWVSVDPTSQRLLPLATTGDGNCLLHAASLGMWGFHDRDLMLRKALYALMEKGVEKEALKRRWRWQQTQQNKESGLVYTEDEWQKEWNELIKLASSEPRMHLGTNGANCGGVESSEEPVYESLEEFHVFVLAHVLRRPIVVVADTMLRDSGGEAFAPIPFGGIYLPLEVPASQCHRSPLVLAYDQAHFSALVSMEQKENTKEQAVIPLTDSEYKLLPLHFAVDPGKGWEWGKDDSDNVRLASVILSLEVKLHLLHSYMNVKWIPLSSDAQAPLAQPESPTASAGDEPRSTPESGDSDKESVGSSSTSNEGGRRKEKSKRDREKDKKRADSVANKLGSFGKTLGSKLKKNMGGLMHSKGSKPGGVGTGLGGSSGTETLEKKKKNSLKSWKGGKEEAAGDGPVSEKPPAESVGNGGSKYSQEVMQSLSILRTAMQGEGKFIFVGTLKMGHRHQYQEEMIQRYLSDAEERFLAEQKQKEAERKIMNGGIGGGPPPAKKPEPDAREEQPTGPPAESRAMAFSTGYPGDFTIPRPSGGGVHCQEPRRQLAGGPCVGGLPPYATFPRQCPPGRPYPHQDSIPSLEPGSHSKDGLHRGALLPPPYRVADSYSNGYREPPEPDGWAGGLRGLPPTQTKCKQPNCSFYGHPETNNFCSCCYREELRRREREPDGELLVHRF
How it was run: as §1

PRPF8 = PRPF8 (UniProt Q6P2Q9)
How it was run: as §1

PSMD7 = target: T3, PSMD7 (UniProt P51665)
T3 sequence (whole entry): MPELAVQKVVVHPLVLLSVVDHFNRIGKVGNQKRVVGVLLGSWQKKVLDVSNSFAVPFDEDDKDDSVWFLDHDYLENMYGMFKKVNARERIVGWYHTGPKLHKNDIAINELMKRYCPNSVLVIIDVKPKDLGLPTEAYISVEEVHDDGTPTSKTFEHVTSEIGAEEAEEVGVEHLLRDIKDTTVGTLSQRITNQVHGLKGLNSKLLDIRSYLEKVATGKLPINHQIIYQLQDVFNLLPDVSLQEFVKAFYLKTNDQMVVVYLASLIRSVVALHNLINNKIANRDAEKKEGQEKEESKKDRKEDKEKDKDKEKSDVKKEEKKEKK
How it was run: as §1

UCHL1 = UCHL1 (UniProt P09936)
Sequence of UCHL1 (P09936 whole entry, looked up): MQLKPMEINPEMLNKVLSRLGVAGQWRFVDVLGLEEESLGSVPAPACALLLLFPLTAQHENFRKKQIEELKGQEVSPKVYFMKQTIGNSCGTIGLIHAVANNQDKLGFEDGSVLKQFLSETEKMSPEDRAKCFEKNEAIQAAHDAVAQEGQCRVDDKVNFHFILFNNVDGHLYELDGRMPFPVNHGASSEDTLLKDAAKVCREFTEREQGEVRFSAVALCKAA
How it was run: as §1

UCHL3 = target: T4, UCHL3 (UniProt P15374)
T4 sequence (whole entry): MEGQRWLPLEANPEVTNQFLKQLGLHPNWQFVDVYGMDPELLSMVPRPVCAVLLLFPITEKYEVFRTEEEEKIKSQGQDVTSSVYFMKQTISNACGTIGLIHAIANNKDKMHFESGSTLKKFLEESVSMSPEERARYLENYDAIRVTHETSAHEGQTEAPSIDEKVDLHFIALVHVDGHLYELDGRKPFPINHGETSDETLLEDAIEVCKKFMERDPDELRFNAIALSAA
How it was run: as §1

UCHL5 = target: T5, UCHL5 (UniProt Q9Y5K5)
T5 sequence (whole entry): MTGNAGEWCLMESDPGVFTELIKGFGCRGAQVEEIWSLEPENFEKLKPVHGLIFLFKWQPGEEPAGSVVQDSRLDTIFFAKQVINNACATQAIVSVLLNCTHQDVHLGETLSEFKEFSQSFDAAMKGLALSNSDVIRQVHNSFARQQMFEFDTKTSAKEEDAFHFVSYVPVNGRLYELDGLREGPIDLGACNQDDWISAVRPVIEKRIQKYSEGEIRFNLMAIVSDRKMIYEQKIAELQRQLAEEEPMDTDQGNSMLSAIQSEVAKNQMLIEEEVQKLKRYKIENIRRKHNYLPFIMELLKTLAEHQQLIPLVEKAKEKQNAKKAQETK
How it was run: as §1

USP10 = USP10 (UniProt Q14694)
Sequence of USP10 (Q14694 whole entry): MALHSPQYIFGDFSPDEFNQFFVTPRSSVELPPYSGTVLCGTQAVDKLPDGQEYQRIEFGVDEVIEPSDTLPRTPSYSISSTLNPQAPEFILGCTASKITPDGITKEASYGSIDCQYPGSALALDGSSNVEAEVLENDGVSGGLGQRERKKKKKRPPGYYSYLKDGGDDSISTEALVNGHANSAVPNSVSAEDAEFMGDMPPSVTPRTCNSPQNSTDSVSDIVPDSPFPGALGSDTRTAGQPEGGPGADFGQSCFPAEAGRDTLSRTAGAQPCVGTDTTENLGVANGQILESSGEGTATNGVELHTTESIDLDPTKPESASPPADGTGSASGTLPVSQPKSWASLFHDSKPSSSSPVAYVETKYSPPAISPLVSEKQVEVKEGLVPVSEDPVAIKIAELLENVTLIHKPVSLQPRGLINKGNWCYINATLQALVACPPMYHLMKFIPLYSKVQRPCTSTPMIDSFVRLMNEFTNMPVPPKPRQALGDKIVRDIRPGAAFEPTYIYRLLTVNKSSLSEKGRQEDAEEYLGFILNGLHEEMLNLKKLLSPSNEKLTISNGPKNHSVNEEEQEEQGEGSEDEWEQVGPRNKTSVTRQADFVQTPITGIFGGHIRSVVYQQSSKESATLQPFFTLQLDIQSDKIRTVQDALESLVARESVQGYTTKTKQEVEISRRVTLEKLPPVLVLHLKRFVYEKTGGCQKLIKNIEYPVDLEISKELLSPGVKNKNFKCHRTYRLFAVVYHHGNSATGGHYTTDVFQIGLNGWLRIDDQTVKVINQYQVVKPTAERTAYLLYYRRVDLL
How it was run: as §1

USP15 = target: T6, USP15 (UniProt Q9Y4E8)
T6 sequence (whole entry): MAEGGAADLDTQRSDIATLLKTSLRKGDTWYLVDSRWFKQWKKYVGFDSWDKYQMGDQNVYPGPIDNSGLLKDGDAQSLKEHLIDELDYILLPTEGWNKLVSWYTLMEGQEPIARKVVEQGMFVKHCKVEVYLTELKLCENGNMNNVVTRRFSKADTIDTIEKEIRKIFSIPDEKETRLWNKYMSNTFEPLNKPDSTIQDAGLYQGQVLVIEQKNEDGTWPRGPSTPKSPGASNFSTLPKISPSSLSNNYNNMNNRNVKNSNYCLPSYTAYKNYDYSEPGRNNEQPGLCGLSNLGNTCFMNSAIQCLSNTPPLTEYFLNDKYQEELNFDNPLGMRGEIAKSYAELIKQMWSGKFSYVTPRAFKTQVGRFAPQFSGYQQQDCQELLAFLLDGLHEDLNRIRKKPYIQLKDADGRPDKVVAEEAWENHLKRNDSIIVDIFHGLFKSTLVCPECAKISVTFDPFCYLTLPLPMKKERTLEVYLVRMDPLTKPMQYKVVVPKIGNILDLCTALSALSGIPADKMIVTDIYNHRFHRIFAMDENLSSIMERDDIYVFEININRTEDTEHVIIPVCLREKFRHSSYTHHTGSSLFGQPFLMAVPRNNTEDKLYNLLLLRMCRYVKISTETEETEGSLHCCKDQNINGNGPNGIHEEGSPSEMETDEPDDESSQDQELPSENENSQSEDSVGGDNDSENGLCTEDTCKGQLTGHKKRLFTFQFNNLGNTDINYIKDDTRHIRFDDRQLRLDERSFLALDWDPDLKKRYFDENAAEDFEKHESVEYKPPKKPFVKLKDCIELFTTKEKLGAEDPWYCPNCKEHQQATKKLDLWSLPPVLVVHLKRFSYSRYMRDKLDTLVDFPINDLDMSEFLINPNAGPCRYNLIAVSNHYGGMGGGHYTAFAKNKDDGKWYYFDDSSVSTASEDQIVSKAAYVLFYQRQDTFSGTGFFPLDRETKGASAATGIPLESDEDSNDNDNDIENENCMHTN
How it was run: as §1

USP16 = USP16 (UniProt Q9Y5T5)
Sequence of USP16 (Q9Y5T5 whole entry, looked up): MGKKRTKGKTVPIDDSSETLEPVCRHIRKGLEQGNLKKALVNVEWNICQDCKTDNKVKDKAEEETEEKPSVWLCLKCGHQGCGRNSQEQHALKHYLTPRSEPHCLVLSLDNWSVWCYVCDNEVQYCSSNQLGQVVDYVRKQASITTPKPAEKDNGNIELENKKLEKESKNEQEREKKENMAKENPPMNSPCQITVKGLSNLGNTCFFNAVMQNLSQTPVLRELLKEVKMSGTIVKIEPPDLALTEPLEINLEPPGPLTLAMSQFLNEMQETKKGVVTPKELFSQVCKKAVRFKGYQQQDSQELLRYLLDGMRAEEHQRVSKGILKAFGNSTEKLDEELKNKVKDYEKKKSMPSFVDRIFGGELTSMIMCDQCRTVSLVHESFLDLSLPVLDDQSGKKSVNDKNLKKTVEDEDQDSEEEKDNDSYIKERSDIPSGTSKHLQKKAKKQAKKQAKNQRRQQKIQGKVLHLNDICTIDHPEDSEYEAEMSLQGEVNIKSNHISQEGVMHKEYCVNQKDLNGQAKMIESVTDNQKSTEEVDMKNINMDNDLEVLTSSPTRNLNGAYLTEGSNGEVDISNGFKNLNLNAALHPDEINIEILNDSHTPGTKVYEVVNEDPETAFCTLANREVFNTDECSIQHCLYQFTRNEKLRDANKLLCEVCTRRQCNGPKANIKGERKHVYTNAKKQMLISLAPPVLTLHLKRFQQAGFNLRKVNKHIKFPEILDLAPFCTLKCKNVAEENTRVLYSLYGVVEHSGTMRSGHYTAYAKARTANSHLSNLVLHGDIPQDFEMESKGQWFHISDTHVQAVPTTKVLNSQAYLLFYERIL
How it was run: as §1

Measured: log2 ratio of Biotin-Ahx-Ub-VS probe labelling

Cl.O=C(CCl)N1CCC(n2nc3ccccc3n2)CC1
inactive: OTUD6B -0.35 | OTUD7B -0.287 | PRPF8 0.224 | PSMD7 -0.494 | UCHL1 -0.9 | UCHL3 -0.23 | UCHL5 -0.457 | USP10 -0.135 | USP15 -0.702 | USP16 -0.441
